High-throughput results from PubChem BioAssay.
Hits are enriched below; roughly 4.2% of the tested compounds scored in any of these assays.
GDH-TPI inh – GDH-TPI coupling enzyme inhibitors, primary screen, artefact control for M. tuberculosis FBA inhibitor project, biochemical, absorbance, full deck; GDH-TPI coupled enzyme counterscreen, NADH absorbance; inhibition, % at 4.8 µM; 360,000 compounds, 1.2% hits; AID 588335, 2011;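 also: 0% = DMSO wells and 100% = wells lacking the enzyme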
Mtb betalactam – beta-lactam sensitization of Mtb H37Rv, H37Rv; M. tuberculosis H37Rv growth with meropenem, percent inhibition; inhibition, % at 25 µM; 330,000 compounds, 0.27% hits; AID 434955, 2010; call rule not given here;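 also: growth measured after seven days incubation then overnight dye step; 0% = bacteria only wells and 100% = bacteria with antibiotic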
Mtb FBA inh – Mtb FBA enzyme inhibitors, primary screen, biochemical, fluorescence, strain H37Rv | Fructose-bisphosphate aldolase (Mycobacterium tuberculosis (strain ATCC 25618 / H37Rv)), … | purified M. tuberculosis FBA, fluorescence read-out | inhibition, % at 1 µM | AID 588726, 2011 | 360,000 compounds, 2.3% hits; in the data active = inhibition above about 27%;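 also: 0% = vehicle and 100% = reference inhibitor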
RecA intein inh – Mtb RecA intein splicing inhibitors, primary screen, biochemical, fluorescence, HTS. Protein RecA (Mycobacterium tuberculosis (strain ATCC 25618 / H37Rv)), P9WHJ3. cell-free RecA intein splicing. inhibition, % (concentration not given with the values). 290,000 compounds, 0.75% hits; in the data active = inhibition above about 30%;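 also: 0% = vehicle wells and 100% = reference inhibitor control wells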
Target sequence (P9WHJ3 whole entry, looked up): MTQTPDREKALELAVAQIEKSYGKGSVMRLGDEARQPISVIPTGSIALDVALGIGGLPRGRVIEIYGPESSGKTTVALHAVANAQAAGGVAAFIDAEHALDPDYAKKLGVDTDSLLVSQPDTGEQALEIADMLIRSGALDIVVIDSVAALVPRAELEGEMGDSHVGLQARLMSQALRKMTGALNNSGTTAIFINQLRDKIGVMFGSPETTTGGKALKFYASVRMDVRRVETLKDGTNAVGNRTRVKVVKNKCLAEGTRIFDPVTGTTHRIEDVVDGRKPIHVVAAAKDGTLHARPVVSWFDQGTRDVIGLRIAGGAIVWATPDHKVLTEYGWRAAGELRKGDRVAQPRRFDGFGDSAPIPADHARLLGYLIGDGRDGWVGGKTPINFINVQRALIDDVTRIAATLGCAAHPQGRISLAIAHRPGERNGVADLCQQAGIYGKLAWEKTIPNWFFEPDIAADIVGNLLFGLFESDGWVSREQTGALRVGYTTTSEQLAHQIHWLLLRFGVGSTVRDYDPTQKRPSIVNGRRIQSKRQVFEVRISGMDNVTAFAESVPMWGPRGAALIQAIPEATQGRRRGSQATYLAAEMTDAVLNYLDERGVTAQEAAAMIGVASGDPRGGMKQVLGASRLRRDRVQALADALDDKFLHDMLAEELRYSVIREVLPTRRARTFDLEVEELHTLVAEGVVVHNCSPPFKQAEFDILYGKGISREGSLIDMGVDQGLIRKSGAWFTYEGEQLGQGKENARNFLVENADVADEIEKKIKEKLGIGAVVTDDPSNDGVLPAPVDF
CCHF vOTU inh-1 – CCHFV vOTU protease inhibitors, primary screen, biochemical, Pep-AMC substrate, fluorescence | 370,000 compounds, 0.55% hits | Crimean-Congo hemorrhagic fever virus L polyprotein viral ovarian tumor (vOTU) protease … | inhibition, % at 11.5 µM; also: 0% = vehicle wells with enzyme and 100% = no enzyme wells
CCHF vOTU inh-2 – CCHFV vOTU protease inhibitors, confirmation, biochemical, Pep-AMC substrate, fluorescence | shares compounds with CCHF vOTU inh-1 | Recombinant CCHFV vOTU | inhibition, % at 11.5 µM | 1,900 compounds, 17% hits | AID 686976, 2013
* hit, by the source's call. Rule as the data show it, unless noted: active = inhibition above about 30%; inactive = the rest.

`C[C@@H]1CCCCO[C@@H](CN(C)C(=O)Nc2ccccc2)[C@@H](C)CN([C@H](C)CO)C(=O)c2cc(N(C)C)ccc2O1` gave GDH-TPI inh 5, Mtb FBA inh 3, CCHF vOTU inh-1 31* and CCHF vOTU inh-2 -19.
`Cc1nc(NCc2ccco2)c2c3c(sc2n1)CCC3` gave GDH-TPI inh -5, Mtb betalactam 33, Mtb FBA inh 4, RecA intein inh -5 and CCHF vOTU inh-1 0.
`Cc1cc(/C=C(\C#N)C(=O)Nc2ccccc2F)c(C)[nH]1` gave GDH-TPI inh 8, Mtb betalactam -3, Mtb FBA inh 1, RecA intein inh -19, CCHF vOTU inh-1 33* and CCHF vOTU inh-2 -3.
Screening COc1ccc(NS(=O)(=O)c2cc(NC(=O)c3ccc(=O)[nH]n3)ccc2C)cc1 returned GDH-TPI inh -5, Mtb betalactam 1, Mtb FBA inh 0, CCHF vOTU inh-1 31* and CCHF vOTU inh-2 -10.
Screening CCc1nnc(NS(=O)(=O)c2ccc(N/C=C\C(=O)c3cccc(OC)c3)cc2)s1 returned GDH-TPI inh 17, Mtb betalactam 85, Mtb FBA inh 2 and CCHF vOTU inh-1 2.
`COc1ccccc1NC(=O)c1ccc(Cl)c(S(=O)(=O)NCc2ccco2)c1` gave GDH-TPI inh -4, Mtb betalactam -4, Mtb FBA inh 0, CCHF vOTU inh-1 33* and CCHF vOTU inh-2 -28.
For Cc1ccc([C@@H]2CC=C(C(=O)O)[C@H](c3ccc(Br)cc3)N2S(=O)(=O)c2ccccc2C)cc1 the results were GDH-TPI inh 3, Mtb betalactam -1, Mtb FBA inh 0, CCHF vOTU inh-1 39* and CCHF vOTU inh-2 12.
Screening CN1C(=O)C[C@@](C#N)(C(=O)N2CCCC2)[C@H]1c1ccccc1 returned CCHF vOTU inh-1 -3.
For Cc1cc2n(n1)C(c1ccccc1)Nc1ccccc1-2 (stereo unspecified) the results were GDH-TPI inh 1, Mtb betalactam -4, Mtb FBA inh 6, RecA intein inh 3 and CCHF vOTU inh-1 -15.
Screening CN(c1ccccc1)c1ccc(/C=C(/CCC(=O)O)c2nc3ccccc3s2)cc1[N+](=O)[O-] returned GDH-TPI inh 32*, Mtb FBA inh -7, CCHF vOTU inh-1 32* and CCHF vOTU inh-2 26.
For COC(=O)c1ccc2c(c1)C(C)(C)C(/C=C/c1ccc(O)cc1)=[N+]2C the results were GDH-TPI inh -3, Mtb betalactam 11, Mtb FBA inh 26, RecA intein inh 0 and CCHF vOTU inh-1 -47.
C=CCn1c(/N=C/c2ccc(N(C)C)cc2)nc2ccccc21 was read as GDH-TPI inh 28, Mtb betalactam -5, Mtb FBA inh -3, RecA intein inh -1 and CCHF vOTU inh-1 15.
`Cn1c(-c2c(N)n(-c3ccccc3)c3nc4ccccc4nc23)nc2ccccc21` gave GDH-TPI inh 24, Mtb betalactam 96, Mtb FBA inh 14, RecA intein inh -35 and CCHF vOTU inh-1 20.
`O=C(COc1ccc2c(-c3ccccc3)cc(=O)oc2c1)NCCCN1CCOCC1` gave GDH-TPI inh 11, Mtb betalactam 1, Mtb FBA inh -1, RecA intein inh -1 and CCHF vOTU inh-1 19.
`Cc1nnc(N/N=C/c2ccc(O)c([N+](=O)[O-])c2)[nH]c1=O` gave GDH-TPI inh 47*, Mtb betalactam 20, Mtb FBA inh -3, RecA intein inh -1, CCHF vOTU inh-1 32* and CCHF vOTU inh-2 6.
Screening COc1cc(C(=O)NC2CCCCN(Cc3cccc(C(F)(F)F)c3)C2=O)cc(OC)c1OC (stereo unspecified) returned CCHF vOTU inh-1 2.
O=c1c(O)c(-c2ccc(O)cc2)oc2cc(O)cc(O)c12 was read as GDH-TPI inh 15, Mtb betalactam -6, Mtb FBA inh 1, RecA intein inh -5, CCHF vOTU inh-1 31* and CCHF vOTU inh-2 -2.
Cc1cccc(Nc2nc(N)c([N+](=O)[O-])c(NCCO)n2)c1 was read as GDH-TPI inh 24, Mtb betalactam 82, Mtb FBA inh -1, RecA intein inh 2 and CCHF vOTU inh-1 6.
